Screens: PubChem, National Center for Advancing Translational Sciences (NCATS)
Hits are enriched below; roughly 12% of the tested compounds scored in any of these assays.
Pf growth 48h – Primary qHTS for delayed death inhibitors of the malarial parasite plastid, 48 hour incubation; AID 504832, 2011; Potency, µM (top dose mostly 28.7 µM), inactives show at the highest dose activity change, negative = inhibition, hits mostly inhibitors; P. falciparum luciferase growth in erythrocytes, 48 h; actives 5.9% (n = 310,000); also: % is scaled to controls: 0 for no effect and ±100 for the full control effect
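Luciferase-expressing parasites in RBCs, 2% Hct / 0.1% parasitemia final; RPMI 1640 + 0.5% Albumax; 37 C, 5% CO2, one generation; luminescence read-out, lower signal = inhibition.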
Sm TGR block – qHTS Assay for the Inhibitors of Schistosoma Mansoni Peroxiredoxins | Schistosoma mansoni thioredoxin glutathione reductase (TGR), Q962Y6 | purified TGR, DTNB reduction, TNB absorbance 405 nm | Potency, µM (top dose mostly 114 µM), inactives show top-dose activity change, negative = inhibition, usual class: inhibitors | actives 3% (n = 360,000) | AID 485364, 2010; also: % is scaled to controls: 0 for no effect and ±100 for the full control effect; nearly all actives have a fitted effect of over 60% in size
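TGR 20 nM + NADPH 100 uM (dispensed conc.), cpd preinc 15 min RT; start with NADPH (500 uM addition) then DTNB (15 mM addition). Kinetic TNB absorbance, 405 nm filter. Four-parameter Hill fit across titration.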
Pf growth 96h – Primary qHTS for delayed death inhibitors of the malarial parasite plastid, 96 hour incubation; actives 6.9% (n = 320,000); Potency, µM (doses to about 28.7 µM), inactives show top-dose activity change, negative = inhibition, most hits filed as inhibitors; AID 504834, 2011; P. falciparum luciferase reporter growth, 96 h; also: % is scaled to controls: 0 for no effect and ±100 for the full control effect
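Delayed-death screen, second-generation endpoint: infected erythrocytes, 2% hematocrit, 0.05% parasitemia final; 96 hours at 37 C, 5% CO2; luciferase detection reagent; luminescence decrease equals reduced growth.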
SARS PLP yeast – qHTS of Yeast-based Assay for SARS-CoV PLP. S. cerevisiae expressing SARS-CoV PLpro, growth rescue. Potency, µM (doses to about 32.9 µM), inactives show at the highest dose activity, positive = growth rescue, actives largely listed as activators. actives 0.19% (n = 330,000); calls by dose curve; also: 0% is about no effect; nearly all actives have a fitted effect of over 55% in size
The depositor's hits bear a star; [ ] = another dose, or the depositor's remark. Unless noted, calls follow the shape of the dose curve; as a rule, active = well fitted curve in the direction sought with a large enough effect; inconclusive = small, poorly fitted or top-dose-only effect, or another doubt; inactive = no such curve, though single readings can be large; an effect the other way counts as inactive or inconclusive. Potency is read from the fitted curve at half-maximal effect.

How did CC(C)(C)c1cc(C(=O)NNc2ccc(OC(F)(F)F)cc2)n(Cc2ccccc2)n1 do in these assays?
Pf growth 48h: inconclusive; Sm TGR block: 1%; Pf growth 96h: inconclusive; SARS PLP yeast: -1%

How did O=C(/C(C=Nc1ccc(Br)cc1)=C(/O)c1ccco1)C(F)(F)F do in these assays?
Pf growth 48h: 228%; Sm TGR block: -17%; Pf growth 96h: 2.9µM*; SARS PLP yeast: 5%

What do the screens show for `Cc1cc(S(=O)(=O)N2CCCOC2CNC(=O)C(=O)NCCCN2CCOCC2)ccc1F` (stereo not drawn)?
Pf growth 48h: 5%; Sm TGR block: 0%; Pf growth 96h: 18%; SARS PLP yeast: -1%

Results for O=C(O)[C@@H]1CCCN1 ?
Pf growth 48h: -11%; Pf growth 96h: -10%

Results for COc1ccc(NC(=O)c2oc3ccccc3c2NC(=O)c2cccc(F)c2)c(OC)c1 ?
Sm TGR block: 6%

What do the screens show for `CCSc1nnc2c(n1)[nH]c1c(C)cccc12`?
Sm TGR block: 13%[11.4 µM]; SARS PLP yeast: -18%

What do the screens show for `CCN(CC)C(=O)COc1ccc(-c2nnc(Nc3ccc(OC)c(C(=O)NC)c3)c3ccccc23)cc1`?
Pf growth 48h: inconclusive; Sm TGR block: 3%; Pf growth 96h: 10µM*; SARS PLP yeast: 0%

Results for O=C(Nc1ccc2oc(-c3cccnc3)nc2c1)c1ccccc1F ?
Sm TGR block: -7%

How did O=C(NNc1nc2ccccc2s1)c1ccc(F)cc1 do in these assays?
Pf growth 48h: 13µM*; Sm TGR block: -7%; Pf growth 96h: inconclusive; SARS PLP yeast: 22%

Results for CC(C)Nc1ccc(Nc2ccnc3cc4ccccc4cc23)cc1 ?
Pf growth 48h: 0.52µM*; Sm TGR block: -14%; Pf growth 96h: 0.59µM*; SARS PLP yeast: -1%

What do the screens show for `CC(C)COCC1CC2(CC(C)(c3csc(N)n3)OC2=O)C(=O)O1` (stereo not drawn)?
Pf growth 48h: 0%; Sm TGR block: inconclusive; Pf growth 96h: 22%; SARS PLP yeast: 1%

Results for CCOc1ccc(-n2c(SCc3ccccc3)nc3c([nH]c4ccccc43)c2=O)cc1 ?
Sm TGR block: 4%

Results for CCOc1ccc(C2C=C(c3ccccc3)Nc3nnnn32)cc1 (stereo not drawn) ?
Pf growth 48h: 43%; Sm TGR block: -23%; Pf growth 96h: -68%; SARS PLP yeast: 0%

How did Cc1cc(C)n2nc(CC(=O)NNC(=O)COc3ccccc3)nc2n1 do in these assays?
Pf growth 48h: 2%; Sm TGR block: 2%; Pf growth 96h: 12%; SARS PLP yeast: -2%

What do the screens show for `COc1ccccc1C(=O)Nc1nnc(S(=O)(=O)N(C)Cc2ccccc2)s1`?
Pf growth 48h: 5%; Sm TGR block: -11%; Pf growth 96h: 15%; SARS PLP yeast: inconclusive

What do the screens show for `N#Cc1sc2nc(C3CC3)cc(-c3ccccc3)c2c1N`?
Pf growth 48h: 15%; Sm TGR block: 9%; Pf growth 96h: 9%; SARS PLP yeast: 8%

What do the screens show for `CC1CCCN(C(=O)c2nn(C)c3c2CSc2ccccc2-3)C1` (stereo not drawn)?
Pf growth 48h: 5%; Sm TGR block: inconclusive; Pf growth 96h: 4%; SARS PLP yeast: -3%

How did O=C(N/N=C\c1ccc(Cl)s1)c1ccc(Cn2cccn2)o1 do in these assays?
Pf growth 48h: -8%; Sm TGR block: -19%; Pf growth 96h: -1%; SARS PLP yeast: 1%

How did COc1ccc(-c2nc(Cn3c(SCc4ccccc4F)nc4ccncc43)c(C)o2)cc1 do in these assays?
Sm TGR block: 0%; Pf growth 96h: 4.7µM*; SARS PLP yeast: inconclusive

How did CCOc1cc(/C=C2/N=C(C)C(C(=O)OC)=C2O)ccc1O do in these assays?
Pf growth 48h: 19%; Sm TGR block: -26%; Pf growth 96h: 15%; SARS PLP yeast: 2%

How did CC(=O)NC1C(=O)N(Cc2ccccc2)c2ccc(Br)cc21 (stereo not drawn) do in these assays?
Pf growth 48h: 40%; Sm TGR block: -2%; Pf growth 96h: inconclusive; SARS PLP yeast: -1%

What do the screens show for `Cc1cc(S(=O)(=O)NC2CCCCC2)ccc1-n1cnnn1`?
Pf growth 48h: -21%; Sm TGR block: 15%; Pf growth 96h: -2%; SARS PLP yeast: 1%

Results for COc1ccc(-c2cc(C(=O)NCc3ccco3)c3ccccc3n2)cc1 ?
Pf growth 48h: inconclusive; Sm TGR block: 40µM*; Pf growth 96h: 3.3µM*; SARS PLP yeast: -5%

How did CCOc1ccc(C(=O)NCC(c2ccco2)S(=O)(=O)c2cccs2)cc1 (stereo not drawn) do in these assays?
Sm TGR block: 5.6µM*

How did COc1ccc(/C=C(\NC(=O)c2ccccc2)C(=O)N2CCC(C)CC2)cc1 do in these assays?
Pf growth 48h: 13µM*; Sm TGR block: -17%; Pf growth 96h: -65%; SARS PLP yeast: 0%

How did CCOc1cc(C2c3c(n[nH]c3C)C(=O)N2c2ccc(C)cc2)ccc1O (stereo not drawn) do in these assays?
Pf growth 48h: 12%; Sm TGR block: 18µM*; Pf growth 96h: inconclusive; SARS PLP yeast: 2%

How did Cc1ccc(NC(=O)C2CCCN(c3ncnc4c3nc3n4CCCCC3)C2)cc1F (stereo not drawn) do in these assays?
Sm TGR block: -4%

What do the screens show for `CC(=O)NCCC(=O)Nc1cc(S(=O)(=O)N2CCOCC2)ccc1Oc1ccc(F)cc1`?
Pf growth 48h: inconclusive; Sm TGR block: -1%; Pf growth 96h: 0%; SARS PLP yeast: -10%

Results for COC(=O)C(C)n1cnc2c(nnn2-c2cccc(OC)c2)c1=O (stereo not drawn) ?
Pf growth 48h: 15%; Sm TGR block: 1%; Pf growth 96h: -9%; SARS PLP yeast: 3%

How did CCOC(=O)C1CCCN(c2c(N3CCN(C)CC3)c(=O)c2=O)C1 (stereo not drawn) do in these assays?
Sm TGR block: 5.6µM*; Pf growth 96h: inconclusive; SARS PLP yeast: 1%

What do the screens show for `Cc1cc(OCC(=O)Nc2ccc(S(=O)(=O)N3CCN(C)CC3)cc2)ccc1Br`?
Pf growth 48h: 12µM*; Sm TGR block: -16%; Pf growth 96h: 6.6µM*; SARS PLP yeast: 12%

What do the screens show for `c1ccc(C2[C@H]3CN(Cc4cccnc4)[C@H](c4ccccc4)C34CC2(c2ccccc2)C4)cc1` (stereo partly drawn)?
Pf growth 48h: 4.1µM*; Sm TGR block: -1%; Pf growth 96h: 3.3µM*; SARS PLP yeast: -20%

What do the screens show for `COc1ccc(N(CC(=O)NCCSCc2ccco2)S(=O)(=O)c2ccccc2)cc1OC`?
Pf growth 48h: -21%; Sm TGR block: -7%; Pf growth 96h: 12µM*; SARS PLP yeast: -2%

How did O=C(CCOc1ccccc1)N(Cc1cccnc1)c1nc2c(Cl)cccc2s1 do in these assays?
Sm TGR block: 1.1µM*

How did Cc1cc(NC(=O)CSCC(=O)N(c2ccc(F)cc2)C(C(=O)NC2CCCCC2)c2ccc(O)c(O)c2)no1 (stereo not drawn) do in these assays?
Pf growth 48h: inconclusive; Sm TGR block: -2%; Pf growth 96h: 15µM*; SARS PLP yeast: 0%

What do the screens show for `COc1ccc2[nH]c3c(NCCN(C(C)C)C(C)C)ncnc3c2c1`?
Pf growth 48h: 2.6µM*; Sm TGR block: 0%; Pf growth 96h: 0.47µM*; SARS PLP yeast: -3%

How did CCOC(=O)c1[nH]c2ccccc2c1NC(=O)c1ccc(S(=O)(=O)N(C)C)cc1 do in these assays?
Pf growth 48h: 10µM*; Sm TGR block: 0%; Pf growth 96h: 10µM*; SARS PLP yeast: inconclusive
